{"source": "PubChem BioAssay AID588591", "about": "(National Center for Advancing Translational Sciences (NCATS), 2011)", "note": "Several values for one entry are separate records, joined by “and”; a condition that tells them apart may be missing. Identical values can stand only once. The campaign covered roughly 390,000 compounds. About 4,700 (1.2%) were called active. A call without a number means that no potency is given here. Not shown: some 4% with an inconclusive outcome. The call rests on the fitted dose curve; in most records, active means well fitted inhibition curve with a large enough effect; inconclusive means small, poorly fitted or top-dose-only effect, or another doubt; inactive means no such curve, though single readings can be large or run the other way. Many of the other results were omitted from the sample, so actives are more common in it than they were. Potency means the concentration at half of the fitted maximal effect."}
{"target": "DNA polymerase eta (Homo sapiens) (UniProt Q9Y253)", "sequence (Q9Y253 whole entry, looked up)": "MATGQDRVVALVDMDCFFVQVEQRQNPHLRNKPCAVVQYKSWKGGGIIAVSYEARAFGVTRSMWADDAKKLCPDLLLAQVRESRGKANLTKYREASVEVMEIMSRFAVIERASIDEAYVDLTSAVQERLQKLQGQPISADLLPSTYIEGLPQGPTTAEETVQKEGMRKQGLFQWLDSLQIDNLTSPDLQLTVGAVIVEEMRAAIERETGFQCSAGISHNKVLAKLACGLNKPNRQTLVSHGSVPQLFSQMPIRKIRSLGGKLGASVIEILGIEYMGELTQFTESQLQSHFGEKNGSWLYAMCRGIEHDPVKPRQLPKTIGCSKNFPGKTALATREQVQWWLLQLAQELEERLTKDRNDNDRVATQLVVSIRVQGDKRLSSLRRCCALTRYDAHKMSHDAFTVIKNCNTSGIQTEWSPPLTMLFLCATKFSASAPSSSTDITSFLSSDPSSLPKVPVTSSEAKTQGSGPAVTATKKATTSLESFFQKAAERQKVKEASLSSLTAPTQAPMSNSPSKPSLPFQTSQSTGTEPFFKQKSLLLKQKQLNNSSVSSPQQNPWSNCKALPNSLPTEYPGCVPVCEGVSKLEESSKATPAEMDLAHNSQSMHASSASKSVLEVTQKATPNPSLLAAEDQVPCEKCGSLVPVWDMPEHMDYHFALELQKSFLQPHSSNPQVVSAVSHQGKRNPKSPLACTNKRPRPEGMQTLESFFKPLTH", "assay": "qHTS for Inhibitors of Polymerase Eta", "conditions": "recombinant Pol eta, fluorescent DNA replication assay; series mostly up to 114 µM", "procedure,_shortened": "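Pol eta at 10 nM preincubated with compounds 15 min at room temperature; reaction started with fluorescent substrate (50 nM final) and read kinetically at 0 and 10 min.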"}
{"smiles": "COc1cc2nc(SCc3ccc(F)cc3)n3nc(CCn4c(C)nc5ccccc54)nc3c2cc1OC", "Potency": "inactive"}
{"smiles": "CC(=O)c1ccc(NC(=O)CSc2nc(-c3ccccc3F)nc3c2c(=O)n(C)c(=O)n3C)cc1", "Potency": "inactive"}
{"smiles": "O=C(O)CSCc1ccc(C(=O)O)o1", "Potency": "inactive"}
{"smiles": "CCN(CC)CCCC(C)n1c2nc(=O)[nH]c(=O)c-2nc2cc(Cl)ccc21", "note": "(configuration not stated)", "Potency": "31.6 µM (active)"}
{"smiles": "Cc1ccc(Cl)cc1-n1ncc2c(N3CCC(C(N)=O)CC3)ncnc21", "Potency": "inactive"}
{"smiles": "N#Cc1ccc(C2=CC(=O)C[C@H](c3ccc(Cl)cc3)C2)cc1", "Potency": "inactive"}
{"smiles": "NC(=O)CCN1CCN(S(=O)(=O)/C=C/c2ccccc2)CC1", "Potency": "inactive"}
{"smiles": "O=C(COc1ccc(Cl)cc1)N(Cc1ccco1)Cc1ccco1", "Potency": "inactive"}
{"smiles": "O=C(CN1C(=O)CCn2nc(-c3ccccc3)cc21)NCc1ccccc1", "Potency": "inactive"}
{"smiles": "Cc1ccc(OCC(=O)Nc2ccccc2C(=O)NC2CC2)cc1C", "Potency": "inactive"}
{"smiles": "COc1ccc2oc(C(=O)NCC(Cc3ccccc3)N(C)C)c(C)c2c1", "note": "(configuration not stated)", "Potency": "inactive"}
{"smiles": "CC(C)c1ccc2c(c1)c(SC(C)(C)C)c(CC(C)(C)C(=O)O)n2Cc1ccc(Cl)cc1", "Potency": "35.5 µM (active) and 25.1 µM (active)"}
{"smiles": "COc1ccc(CNC(=O)c2ccc3c(c2)nc2n3CCOC2)c(OC)c1", "Potency": "inactive"}
{"smiles": "COc1ccc(-c2nn(CC(=O)NC3CCCC3)c3c2cnc2ccc(F)cc23)cc1", "Potency": "inactive"}
{"smiles": "O=C(NCc1ccccc1)c1cc(-c2cccc(Cl)c2)on1", "Potency": "inactive"}
{"smiles": "COc1cccc(N2CC(NC(=O)/C=C\\c3ccccc3)CC2=O)c1", "note": "(configuration not stated)", "Potency": "inactive"}
{"smiles": "Cc1nc2nc(SCC(=O)N(Cc3ccccc3)C(C)C)nn2c(C)c1Cc1ccccc1Cl", "Potency": "inactive"}
{"smiles": "COc1cc(NC(=O)COC(=O)c2ccc([N+](=O)[O-])s2)cc(OC)c1OC", "Potency": "50.1 µM (active)"}
{"smiles": "Cc1ccc2nc3c(cc(C(=O)NC4CCCCC4)c(=N)n3C(C)C)c(=O)n2c1", "Potency": "inactive"}
{"smiles": "Cc1cc(C(=O)Nc2cccc(C(F)(F)F)c2)c2c(C)nn(-c3cccc(F)c3)c2n1", "Potency": "inactive"}
{"smiles": "O=C(O)c1ccc2c(=O)n3c(nc2c1)/C(=C/c1ccc(OC(F)F)cc1OC(F)F)CC3", "Potency": "inactive"}
{"smiles": "Cc1ccn2c(=O)nc(SCC(=O)NCc3ccc(F)cc3)nc2c1", "Potency": "28.2 µM (active)"}
{"smiles": "O=S(=O)(NCCS(=O)(=O)N1CCN(c2ccccc2)CC1)c1ccc(Cl)cc1", "Potency": "inactive"}
{"smiles": "COc1ccccc1CNC(=O)c1ccccc1NC(=O)c1nsc2ccccc12", "Potency": "inactive"}
{"smiles": "CN1CCN(C(=O)c2cnn(-c3ccccc3)c2NC(=O)c2ccc([N+](=O)[O-])cc2)CC1", "Potency": "inactive"}
{"smiles": "CCOc1ccc(Nc2nc(Cc3nnc(SCC(=O)NC4CCCC4)n3C)cs2)cc1", "Potency": "inactive"}
{"smiles": "O=C(Nc1nnc(S(=O)(=O)N2CCCCCC2)s1)c1cccc(Br)c1", "Potency": "inactive"}
